# HTR5A inv ctr: inverse agonist of human HTR5A in OPRM1-OPRD1 counter-screen; HTR5A cell line, luminescence, inverse agonism; 340,000 tested, 0.083% active; inhibition, % at 9.3 µM; AID 504634; in the data active = inhibition mostly above about 23%, no sharp cut-off; inactive = mostly below about 18%;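 also: 0% = cells with DMSO and 100% = no-cell wells with DMSO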
# Target sequence (P47898 whole entry, looked up): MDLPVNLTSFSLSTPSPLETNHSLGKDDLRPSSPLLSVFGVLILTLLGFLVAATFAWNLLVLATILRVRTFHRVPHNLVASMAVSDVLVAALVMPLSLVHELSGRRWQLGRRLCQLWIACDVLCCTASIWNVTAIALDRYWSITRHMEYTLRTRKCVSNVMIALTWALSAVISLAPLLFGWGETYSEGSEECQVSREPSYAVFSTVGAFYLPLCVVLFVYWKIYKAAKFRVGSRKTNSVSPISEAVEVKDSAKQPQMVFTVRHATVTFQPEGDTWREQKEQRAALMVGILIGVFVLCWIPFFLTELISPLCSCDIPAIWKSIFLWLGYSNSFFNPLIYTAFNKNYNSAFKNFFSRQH
# MIN6 prolif-1: inducers of beta-cell replication in MIN6 cells | proliferation, % at 10 µM | AID 2380 | 330,000 tested, 0.29% active | MIN6 cells proliferation, ATPlite luminescence, 48 h; cells starved in 0.2% serum; 100% = growth in 10% serum;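 active = compounds whose signal lies at least 3.5 SD above the mean of all wells on their plate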;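 also: 0% = DMSO-treated cells in low-serum medium and 100% = 10% serum control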
# p-CIP stab down: p/CIP protein destabilization; Q05BA5; F442A p/CIP-EGFP cells, EGFP fluorescence, 16 h; decrease of EGFP signal, % at 10 µM; 290,000 tested, 0.01% active;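 active = EGFP signal decrease of at least 30% at 10 µM or well 3 SD below plate mean, unless failing retest; inactive = the rest, including hits failing retest or dose response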
# HTR5A ag: activates human HTR5A in OPRM1-OPRD1 agonist counter-screen | HTR5A agonist assay, luminescence, cell-based | activation, % at 9.3 µM | 340,000 tested, 0.61% active | AID 504692; in the data active = activation mostly above about 9.5%, no sharp cut-off; inactive = mostly below about 7.6%;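 also: 0% = cells with vehicle only and 100% = reference agonist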
# OPRM1-OPRD1 ag: OPRM1-OPRD1 heterodimerization agonism | cells, luminescence | activation, % at 9.3 µM | 340,000 tested, 0.3% active | AID 504326; in the data active = activation above about 18%;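 also: 0% = vehicle-treated cells and 100% = reference agonist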
# OPRM1-OPRD1 inv: inverse agonists of human mu-delta opioid receptor heterodimerization | P35372+P41143 | cell-based MOR-DOR heterodimer luminescence, inverse agonism | inhibition, % at 9.3 µM | 340,000 tested, 0.21% active | AID 504357; in the data active = inhibition above about 22%, passing the limit was not always enough;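 also: 0% = cells with DMSO and 100% = wells without cells with DMSO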
# MIN6 prolif-2: MIN6 beta-cell replication induction, confirmed | 920 tested, under 10 active | shares compounds with MIN6 prolif-1 | proliferation increase, % at 50 µM | MIN6 beta-cell proliferation, ATPlite luminescence, 48 h; cells kept in 0.2% serum; scaled between 0.2% and 10% serum;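 active = proliferation increase above 40% at any of the four tested concentrations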
# Numbers without * were called inactive; nt = not tested or not shown. In the library only some 1.4% were active in any assay of this set; here they are far more common.
SMILES,HTR5A inv ctr,MIN6 prolif-1,p-CIP stab down,HTR5A ag,OPRM1-OPRD1 ag,OPRM1-OPRD1 inv,MIN6 prolif-2
Cc1cc(C(=O)OCC(=O)NCCN2C(=O)CSC2=O)ccc1[N+](=O)[O-],9,9.7*,nt,-3,-3,10,3
COc1ccc(-c2csc(NC(=O)CN3C(=O)C4CC=CCC4C3=O)n2)cc1 (stereo unspecified),-3,-3,nt,3,0,0,nt
CSc1nc(N)nc(SC2C=CCCC2)c1C#N (stereo unspecified),10,5.9*,-22,2,3,-14,9
Cc1ccc(S(=O)(=O)N(C)CCN(C)S(=O)(=O)c2ccc(C)cc2)cc1,0,nt,nt,0,-3,17,nt
CCCc1nc(Cl)c(C#N)c2c1CCCC2,6,9.0*,-16,6,2,-12,7
O=C(CN1CCN(C(=O)c2ccc(-c3nc4ccccc4s3)o2)CC1)Nc1ccc(F)cc1,-10,-4,nt,4,-2,9,nt
C(=N\NC1=Nc2cccc3cccc1c23)/c1ccccn1,-17,nt,33,6,0,-2,nt
COc1ccc(/C=N/NC(=O)c2cnccn2)cc1O,6,0.0*,-16,-2,-3,15,0
O=C(CSc1nnc(C2CC2)n1-c1ccccc1)N1CCCC1,4,-3,nt,-1,-3,15,nt
CC1OC2(OC1C)C(=O)Nc1ccccc12 (stereo unspecified),-14,-1,-16,3,-1,6,nt
Cc1ccc(C(=O)OCC(=O)Nc2sccc2C(N)=O)cc1NC(=O)c1ccco1,12,6.1*,-4,2,-1,7,3
Nc1nc(Nc2ccc(Cl)cc2)nc(NCCO)c1[N+](=O)[O-],nt,15*,1,nt,nt,nt,4
O=C(c1ccc2c3c(cccc13)CC2)N1CCOCC1,13,5.3*,-14,2,-2,7,1
COc1ccc(-n2nc(C(=O)NCC(=O)NCc3ccc(F)cc3)c3ccccc3c2=O)cc1,6,0,-11,-2,0,2,nt
COCCn1c(-c2ccc3ccccc3c2)nc2c1c(=O)[nH]c(=O)n2CC(C)C,-5,9.0*,-8,5,3,-17,-6
Cc1cc(C(=O)Nc2ccc(Cl)c(S(=O)(=O)N3CCOCC3)c2)c2ccccc2n1,6,1,nt,-4,-3,13,nt
Nc1ncnc2c1ncn2[C@@H]1O[C@H](CNCc2ccccc2OCC(=O)N2CCCCC2)[C@@H](O)[C@H]1O,-20,2,nt,5,-2,10,nt
COc1cc2sc(-c3ccc(S(C)(=O)=O)cc3)c(C#CCO)c2cc1OC,-20,3,nt,2,1,-6,nt
COc1ccc(/C(N)=N/OC(=O)c2cccc([N+](=O)[O-])c2C)cc1OC,-18,-2,-14,7,4,-20,nt
O=C(CN(C1CCCCC1)S(=O)(=O)c1ccccc1)NCc1cccnc1,0,-3,2,0,-3,14,nt
CCn1c(Oc2ccc(F)cc2)nc2c1c(=O)n(C)c(=O)n2C,2,7.3*,-7,-1,-2,10,6
CC(=O)Nc1cccc(NC(=O)Nc2ccc(C(C)=O)cc2)c1,-1,-2,5,-3,0,-1,nt
Cn1c2ccccc2c(=O)c2c(=O)n(-c3ccc(F)cc3)c(C3CCCCC3)nc21,-20,nt,nt,-3,-2,12,nt
O=C1/C(=C/c2cccc(O)c2)SC(=S)N1CC1CCCO1 (stereo unspecified),7,0,-21,-2,8,-44,nt
O=C(c1ccco1)N1CCCC(c2nc3c(nnn3Cc3c(Cl)cccc3Cl)c(=O)[nH]2)C1 (stereo unspecified),-6,8.4*,-6,2,-2,16,-6
CCc1noc(C)c1C(=O)N1CCN(S(=O)(=O)c2c(C)c(C)cc(C)c2C)CC1,-5,14*,nt,2,0,0,-2
COc1cccc(NC(=O)COC(=O)COc2cccc3c2OC(C)(C)C3)c1,-10,2,-6,1,2,-10,nt
